Assay outcomes: PubChem BioAssay, National Center for Advancing Translational Sciences (NCATS)
The list is not random: actives were taken first. Their share in the collection is about 19%.
IL1B secr inh – inflammasome signaling inhibition, IL-1 beta readout; hit rate 4.7% among 360,000; activity change, % at 57.5 µM; THP-1 LPS/ATP IL-1B secretion, AlphaLISA, 16 h; hits give low values; in the data active means activity change below about -50%; inconclusive means mostly about -30% to -49%
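THP-1 cells pretreated 1 hr with compounds (up to 57.5 uM final), then stimulated with LPS (250 ng/mL final) plus ATP (1.25 mM final); secreted IL-1B measured by AlphaLISA after 16 hr, decreased signal indicating inhibition.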
HT1080-NT tox – kills 2HG-producing HT-1080-NT fibrosarcoma cells | Potency, µM (series often up to 46.1 µM), for inactives: top-dose activity, negative = less viability, most hits filed as cytotoxic | hit rate 1.6% among 360,000 | HT-1080-NT fibrosarcoma viability, CellTiter-Glo ATP luminescence, 48 h;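 further: NT is the 2HG producing partner of a matched IDH1 knockdown line; potency means the concentration at half of the fitted maximal effect; 0% = DMSO-treated cells and -100% = media-only wells without cells; nearly all actives have a fitted effect of over 55% in size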
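HT-1080-NT; 750 cells/well; 5% FBS RPMI; 48 h compound, 37 degrees C; CellTiter-Glo luminescence; curve fitting and curve-class assignment.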
TDP1 cell noCPT – qHTS for Inhibitors of human tyrosyl-DNA phosphodiesterase 1 (TDP1): qHTS in cells in absence of CPT; DT40 Tdp1-/- hTDP1 cells, no CPT, ATP luminescence, 48 h; Potency, µM (titrated, usually from 46.2 µM), inactives show at the top dose activity change, negative = growth inhibition, actives largely listed as inhibitors; AID 686978, 2013; hit rate 15% among 420,000; further: potency means the concentration at half of the fitted maximal effect; nearly all actives have a fitted effect of over 55% in size
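Growth kinetics read by CellTiter-Glo luminescence after ≥48 hr at 37 °C. Cells: DT40 Tdp1-/- stably carrying human TDP1, 400 per well, compound exposure in the absence of CPT (DMSO vehicle).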
HT1080 IDH1KD tx – toxicity to HT-1080 IDH1 knockdown cells (counter line) | HT-1080 IDH1 knockdown viability, ATP luminescence, 48 h | Potency, µM (doses to about 46.1 µM), without a hit: at the highest dose activity, negative = toxicity, most hits filed as cytotoxic | hit rate 2% among 360,000;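 further: potency means the concentration at half of the fitted maximal effect; 0% = DMSO wells and -100% = cell-free medium wells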
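HT-1080-IDH1KD cells (IDH1 knocked down), 750/well in RPMI with 5% FBS, treated with compound 48 h at 37 degrees C. Viability by CellTiter-Glo luminescence, normalised to DMSO and no-cell wells; concentration-response curves classed.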
TDP1 cell CPT – growth inhibition of DT40 Tdp1-/-;hTDP1 cells with camptothecin (screen for TDP1 inhibitors); chicken DT40 Tdp1-/-;hTDP1 cells + 20 nM CPT, ATP luminescence, 48 h; Potency, µM (top dose mostly 46.2 µM), for the others: at the top dose activity change, negative = growth inhibition, actives largely listed as inhibitors; hit rate 12% among 420,000; further: potency means the concentration at half of the fitted maximal effect; nearly all actives have a fitted effect of over 55% in size
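Chicken DT40 Tdp1-/- cells complemented with human TDP1, 400 cells/well, exposed to compounds plus 20 nM camptothecin for at least 48 h at 37 C; viability read as ATP content by CellTiter-Glo luminescence.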
The depositor's hits bear a star; ? = inconclusive; . = no result given; [ ] = another dose, or the depositor's remark. Unless noted, the call rests on the fitted dose curve; in most records, active means well fitted curve in the direction sought with a large enough effect; inconclusive means small, poorly fitted or top-dose-only effect, or another doubt; inactive means no such curve, though single readings can be large; an effect the other way counts as inactive or inconclusive. Unless noted, on the % scale 0 is the no-effect control and ±100 the full control effect.

SMILES	IL1B secr inh	HT1080-NT tox	TDP1 cell noCPT	HT1080 IDH1KD tx	TDP1 cell CPT
CC1CCN(C(=S)Nc2ccc(F)cc2)CC1	-8.8	-26.3%	?	-43.7%	?
CCC(=O)N1CCN(CCN=CC2=C(O)CC(c3ccc(OC)cc3)CC2=O)CC1 (centres undefined)	16.5	5.5%	-3.5%	8.3%	-15.9%
CC(=O)O[C@@H]1[C@@H](O)[C@@H](O)[C@H](Oc2c(-c3ccc(O)cc3)oc3c(CC=C(C)C)c(O)cc(O)c3c2=O)O[C@H]1C	-9.3	?	?	?	?
CC(C)CNS(=O)(=O)c1ccc(CCC(=O)N2CCN(Cc3ccc4c(c3)OCO4)CC2)cc1	?	-4.8%	18.4µM*	-24.9%	13µM*
O=C(NC1CCCCCC1)C1CCN(C(=O)c2ccc(Br)cc2)CC1	8.4	-1.4%	14.6µM*	-1.6%	20.6µM*
O=C(Nc1ccc2c(c1)OCCO2)c1cc2ccccc2o1	-67.7*	-15.7%	?	-4.1%	-29.1%
CCC(C)(C)NC(=O)C1CCC(CNS(=O)(=O)c2ccc3c(c2)CC(C)N3C(C)=O)CC1 (centres undefined)	.	.	11.6µM*	.	16.4µM*
CCCSc1ccc([C@@H]2[C@@H]3C(=O)N(CC)C(=O)[C@@H]3[C@]3(C(=O)OC)CCCCN23)cc1	13.6	-0.4%	20.6µM*	-5.5%	18.4µM*
CC(C)(C)c1ccc(C(=O)NNC(=S)NC(=O)c2cccnc2)cc1	83.0	?	7.31µM*	?	7.31µM*
CN(C)c1ccc(-c2ccc3ncnc(N(C)C)c3c2)cc1	.	.	0.366µM*	.	0.461µM*
Cc1nn(Cc2cccc(C(=O)NC34CC5CC(CC(C5)C3)C4)c2)c(C)c1Br	-25.2	?	?	?	?
CC1CCCC(NC(=O)CN2CCN(S(=O)(=O)c3ccc(Br)s3)CC2)C1C (centres undefined)	?	-3.6%	18.4µM*	-1.1%	?
O=C(C[N+]1(CC#Cc2ccccc2)CCOCC1)c1ccc(Cl)cc1	-11.4	?	?	?	?
CCOC(=O)CNC(=O)CSc1ccc(-c2nc3ccccc3[nH]2)cn1	?	16.7%	?	18.2%	-19.1%
O=C(NC(=S)N1CCCCC1c1cccnc1)c1ccc(F)cc1 (centres undefined)	-2.7	4.4%	12.9%	9.3%	-2.2%
CC(CCc1ccccc1)NC(=O)COc1ccc(S(=O)(=O)N2CCOCC2)cc1[N+](=O)[O-] (centres undefined)	-11.1	-12.3%	?	-13.2%	?
CC(C)COc1ccc(Nc2ncnc3ccc(Br)cc23)cc1	.	.	?	.	11.6µM*
O=C(COC(=O)CNC(=O)c1ccccc1F)Nc1ncc(Cl)cc1Cl	-16.4	2.8%[9.24 µM]	14.4%	-3.9%	-16.1%
COc1cccc2[nH]c(C(=O)NCC3CCCO3)cc12 (centres undefined)	36.5	-20.3%	30.5%	-2.1%	-4.1%
O=C(NCC1CCCO1)c1cc(S(=O)(=O)N2CCCCC2)ccc1Cl (centres undefined)	19.5	16.5%	5.3%	1.2%	24.1%
Cc1nn(C(C)C)c(C)c1CN1CCN(Cc2ccsc2)C(CCO)C1 (centres undefined)	4.7	-0.3%	-4.3%	18.1%	13.8%
C#CCOc1nc(Nc2cccc([N+](=O)[O-])c2)nc(OCC#C)n1	-65.6*	?	20.6µM*	?	?
CC1=NNC(=O)/C1=C\c1cn(-c2ccccc2)nc1-c1ccc(Cl)cc1	-118.6*	7.31µM*	5.17µM*	5.8µM*	5.17µM*
COc1ccc(CNC(=O)c2cc(=O)c3cc(C)c(C)cc3o2)cc1	19.8	-2.0%	-10.0%	-3.5%	-0.3%
CCC1NC(=O)c2cc3ccccc3cc2-n2c1nc1cc(F)ccc1c2=O (centres undefined)	9.2	13.7%	?	2.8%	-1.3%
SMILES	IL1B secr inh	HT1080-NT tox	TDP1 cell noCPT	HT1080 IDH1KD tx	TDP1 cell CPT
CNc1cccc(-c2ccccc2CO)n1	0.0	18.3%	-10.1%	21.5%	-23.6%
O=C(c1cc(F)ccc1F)C1CCCN(C(=O)CCc2cnccn2)C1 (centres undefined)	16.1	4.6%	-21.3%	2.1%	-7.3%
Nc1ccc2c(c1)nnn2-c1ccccc1	-79.2*	1.1%	-22.0%	2.2%	-3.8%
COc1ccc(Cc2c(-c3ccc(OC)c(OC)c3)nc3c(C)cc(Br)cn23)c(C)c1	-14.5	?	1.46µM*	?	1.16µM*
COc1ccc(C2=NS(=O)(=O)N(C)C(C(=O)Nc3ccc(C)cc3)=C2)cc1	-23.8	-16.0%	20.6µM*	-12.6%	?
CCOc1ccc(-c2nc(N)ncc2Oc2ccccc2Br)c(O)c1	-22.2	?	?	23.1µM*	?
Cc1sc(NC(=O)c2ccc(F)cc2)c(CN2CCCCCC2)c1C	-27.8	-2.2%	13µM*	-7.7%	13µM*
CCC1CCCCN1C(=O)c1ccc2c(c1)N(Cc1cccc(Cl)c1)C(=O)c1ccccc1S2(=O)=O (centres undefined)	.	.	16.4µM*	.	18.4µM*
CCn1c2ccccc2c2cc(NC(=O)c3ccccc3[N+](=O)[O-])ccc21	41.1	-18.4%	23.1µM*	-23.3%	20.6µM*
O=C(Nc1ccccc1C(=O)OCc1cc(=O)n2nc(C3CC3)sc2n1)c1cccc(Cl)c1	.	.	-12.4%	.	-9.9%
N#Cc1cnn(-c2ccccc2)c1NC(=O)c1ccccc1F	-6.3	9.1%	11.6%	6.3%	-0.2%
CCOC(=O)c1sc(NC(=O)c2ccc(S(=O)(=O)N3CCCCC3)cc2)nc1-c1ccccc1	-2.3	11.2%	?	11.7%	-11.7%
O=C(NCCc1ccccc1)c1ccc2c(c1)N(Cc1ccc(F)cc1)C(=O)CS2	.	.	16.4µM*	.	?
COc1cc(CCC(=O)NNC(=O)c2ccc(Cl)cc2)cc(OC)c1OC	0.8	7.6%	-0.2%	9.6%	6.7%
CC(C)C[C@H]1CN([C@@H](Cc2ccc(O)cc2)CN2CCC[C@@H]2CN2C(=S)NC[C@@H]2Cc2ccccc2)C(=S)N1CC1CCCCCC1	-16.7	?	20.6µM*	-26.1%	?
COc1ccc(S(=O)(=O)N2CCCCC2)cc1NC(=O)c1c(F)cccc1Cl	-22.0	-4.0%	16.4µM*	-6.7%	?
Cc1ccc(C)c(NC(=O)NCc2ccc3c(c2)CCN3C(=O)c2ccccc2)c1	.	.	?	.	20.6µM*
CSCC[C@H](NC(=O)Cc1c(C)c2cc3c4c(oc3cc2oc1=O)CCCC4)C(=O)O	-4.3	2.6%	-9.8%	-5.6%	-4.2%
COc1cc(Cl)c(C)cc1NC(=O)CSc1nnc(-c2ccccn2)n1Cc1ccco1	-6.8	-1.1%	?	3.7%	?
CCc1ccc(/C=C/c2c([N+](=O)[O-])c(=O)n(C)c(=O)n2C)cc1	-98.4*	?	?	?	?
